Hits are enriched below; roughly 3.1% of the tested compounds scored in any of these assays.
Rin1 Abl inh: inhibitors of Rin1-Abl protein binding, primary screen, biochemical, TR-FRET; Tyrosine-protein kinase ABL1 (Homo sapiens) + Ras and Rab interactor 1 (Homo sapiens), …; 360,000 compounds, 0.4% hits; inhibition, % at 7.35 µM; in the data active means inhibition above about 5%, passing the limit was not always enough
proKLK7 act: proKLK7 zymogen activators, primary screen, biochemical, fluorescence intensity; 370,000 compounds, 0.9% hits; purified proKLK7, EDANS-DABCYL substrate fluorescence; 100% is mature enzyme control, 0% vehicle; activation, % at 7 µM; AID 652039, 2013; Kallikrein-7 (Homo sapiens), P49862;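 active means activation above the mean of all tested compounds plus 3 SD, computed per campaign excluding outliers beyond control limits, cut at about 13% in these data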
Target sequence (P49862 whole entry, looked up): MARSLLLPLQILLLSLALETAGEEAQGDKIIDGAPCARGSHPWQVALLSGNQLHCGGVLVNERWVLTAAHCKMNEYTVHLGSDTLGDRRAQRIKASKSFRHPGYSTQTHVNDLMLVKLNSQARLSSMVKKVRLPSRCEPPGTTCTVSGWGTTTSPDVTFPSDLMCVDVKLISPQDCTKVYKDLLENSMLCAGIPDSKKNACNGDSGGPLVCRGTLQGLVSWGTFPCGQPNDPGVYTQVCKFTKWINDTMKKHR
Neddylation inh: inhibitors of cullin neddylation, primary screen, biochemical, TR-FRET, uHTS, NAE and Ubc12. NEDD8-conjugating enzyme Ubc12 (Homo sapiens) + NEDD8-activating enzyme E1 regulatory …. calls only at 25 µM. 360,000 compounds, 0.58% hits; in the data active means inhibition above about 36%
UHRF1 MBD2 ctr: UHRF1 methylated DNA binding inhibitors, primary screen, counter-screen for MBD2 inhibitor project, biochemical, TR-FRET, human UHRF1, single concentration | E3 ubiquitin-protein ligase UHRF1 (Homo sapiens), Q96T88 | UHRF1 binding to methylated oligo | inhibition, % at 4.4 µM | 370,000 compounds, 0.75% hits | AID 687016, 2013;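 further: UHRF1 SRA domain binding a hemimethylated CpG hairpin DNA probe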
LEDGF integ inh: blockers of LEDGF/p75-dependent integrase strand transfer – biochemical, TR-FRET, high throughput, primary screen; TR-FRET IN-LEDGF/p75 DNA integration, Eu/Cy5; 370,000 compounds, 0.64% hits; inhibition, % at 3.7 µM; HIV-1 integrase (with human LEDGF/p75); AID 743269, 2014;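 active means inhibition above the screen-wide mean plus 3 SD, cut at about 13% in these data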;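 further: signal is the Cy5 over europium emission ratio at 671 and 618 nm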
MBD2 DNA inh: inhibitors of MBD2 binding to methylated DNA, primary screen, biochemical, TR-FRET, DNA-binding domain, human | inhibition, % at 4.4 µM | Methyl-CpG-binding domain protein 2 (Homo sapiens), Q9UBB5 | 370,000 compounds, 0.31% hits | MBD2 binding to methylated oligonucleotide; in the data active means inhibition above about 13%
Target sequence (Q9UBB5 whole entry, looked up, the tested form may be a part): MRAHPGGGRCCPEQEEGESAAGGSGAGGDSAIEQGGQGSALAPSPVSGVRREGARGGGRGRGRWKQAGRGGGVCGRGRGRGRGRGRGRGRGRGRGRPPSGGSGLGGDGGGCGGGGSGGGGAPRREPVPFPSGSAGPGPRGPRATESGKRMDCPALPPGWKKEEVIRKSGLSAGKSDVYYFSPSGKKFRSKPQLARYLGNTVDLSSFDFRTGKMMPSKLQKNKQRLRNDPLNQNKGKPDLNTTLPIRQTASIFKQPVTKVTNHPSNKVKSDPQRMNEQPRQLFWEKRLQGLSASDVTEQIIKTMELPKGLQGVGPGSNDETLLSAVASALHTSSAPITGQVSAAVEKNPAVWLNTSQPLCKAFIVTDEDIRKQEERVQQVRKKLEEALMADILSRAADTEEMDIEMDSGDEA
UHRF1 ctr MBD2: UHRF1 methylated DNA binding inhibitors, counter-screen for MBD2 inhibitor project, biochemical, TR-FRET, human UHRF1; AID 720530, 2013; 1,000 compounds, 25% hits; UHRF1 binding to methylated oligonucleotide; shares compounds with MBD2 DNA inh; inhibition, % at 4.4 µM;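 further: UHRF1 SRA domain binding a labeled hemimethylated CpG hairpin DNA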
MBD2 confirm: inhibitors of MBD2 binding to methylated DNA, confirmation, biochemical, TR-FRET, DNA-binding domain, human. shares compounds with MBD2 DNA inh. TR-FRET MBD2-DBD binding to methylated oligonucleotide. inhibition, % at 4.4 µM. 1,000 compounds, 26% hits; in the data active means inhibition above about 14%
IN multimer up: HIV-1 IN multimer formation enhancers, counter-screen for LEDGF/p75 integration inhibitor project, biochemical, TR-FRET; shares compounds with LEDGF integ inh; TR-FRET HIV-1 integrase multimerization; activation, % at 7.7 µM; 2,000 compounds, 17% hits; AID 1053131, 2014; in the data active means activation above about 8.9%
TR-FRET interf: TR-FRET optical interference artefacts, confirmation, artefact control for LEDGF/p75-dependent integration inhibitor project, biochemical, HIV-1 IN multimerization. shares compounds with LEDGF integ inh. TR-FRET optical interference counterscreen. inhibition, % at 7.7 µM. 2,000 tested, under 10 active. AID 1053135, 2014;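 active means inhibition above the mean over all tested compounds plus 3 SD, which no compound reached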
IN-LEDGF confirm: inhibitors of HIV-1 IN-LEDGF/p75 DNA integration, confirmation, biochemical, TR-FRET; AID 1053136, 2014; TR-FRET LEDGF/p75-dependent HIV-1 integration; inhibition, % at 3.7 µM; 2,000 compounds, 36% hits; shares compounds with LEDGF integ inh; in the data active means inhibition above about 14%
Numbers stand for hits; - = inactive; . = no result shown; + = active, no number. Unless noted, no stated cut-off is given here; in the data, active means inhibition above about 21%; inactive means the rest.

SMILES	Rin1 Abl inh	proKLK7 act	Neddylation inh	UHRF1 MBD2 ctr	LEDGF integ inh	MBD2 DNA inh	UHRF1 ctr MBD2	MBD2 confirm	IN multimer up	TR-FRET interf	IN-LEDGF confirm
CCCn1c(=O)[nH]c(=O)c2c1nc(-c1ccc(C(F)(F)F)cc1)n2CCOC	-	-	.	-	-	-	.	.	.	.	.
COc1ccc(OCC(=O)NCc2cccnc2)cc1	-	-	-	-	-	-	.	.	.	.	.
NN1C(=O)/C(=C\c2ccco2)SC1=S	-	-	-	63	55	17	-	-	-	-	-
CCC(=O)c1c[nH]c(C(=O)NCCc2ccccn2)c1	-	-	-	-	-	-	.	.	.	.	.
O=C(CCCN1C(=O)/C(=C/c2ccco2)SC1=S)Nc1cccc(C(=O)O)c1	-	-	-	76	46	30	21	-	-	-	26
Cc1[nH]n(-c2ccccc2)c(=O)c1C(c1cccc([N+](=O)[O-])c1O)c1c(C)[nH]n(-c2ccccc2)c1=O	-	-	-	24	26	21	-	-	-	-	-
Cn1c(=O)c2c(nc(CCc3ccccc3)n2C)n(C)c1=O	-	-	-	-	-	-	.	.	.	.	.
O=C(O)c1cccc(-c2ccc(/C=c3/sc4nc5ccccc5n4c3=O)o2)c1	-	-	-	81	46	34	54	19	11	-	20
O=C(c1ccco1)N1CCN(Cc2cc(=O)c(OCc3ccc(F)cc3)co2)CC1	-	-	-	-	-	-	.	.	.	.	.
COc1cc(/C=C(\C#N)C(=O)NCC2CCCO2)c([N+](=O)[O-])cc1OC (configuration not stated)	-	-	-	21	-	14	-	-	.	.	.
CCCCN(C=O)c1c(CC)nc2c(OCCOc3ccc(F)cc3)cccn12	-	-	-	-	-	-	.	.	.	.	.
CCOc1cccc(=O)c2c(C)n(-c3ccc(C(=O)O)cc3)c(C)c12	-	-	-	88	76	31	-	-	-	-	30
O=C(NN1C(=O)/C(=C/C=C/c2ccco2)SC1=S)c1ccncc1	-	-	-	97	83	74	90	63	47	-	83
Cc1cc2c(c(=O)o1)C(c1ccc([N+](=O)[O-])o1)C(C#N)=C(N)O2 (configuration not stated)	-	-	-	-	15	-	.	.	-	-	-
COc1ccc(NC(=S)NCc2ccccc2)c(OC)c1	-	-	-	-	-	-	.	.	.	.	.
Cc1csc(NC(=O)C2CC(=O)N(c3ccc4c(c3)OCCO4)C2)n1 (configuration not stated)	-	-	-	-	-	-	.	.	.	.	.
COc1ccc2nc3oc(C(=O)NCc4cccs4)cc3cc2c1	-	-	.	-	-	-	.	.	.	.	.
O=C(NCCn1cc(SCC(=O)N2CCOCC2)c2ccccc21)c1ccccc1	-	-	-	-	-	-	.	.	.	.	.
C=CC(=O)N1C/C(=C/c2ccc(F)cc2)C(=O)/C(=C\c2ccc(F)cc2)C1	-	-	-	40	14	15	25	15	11	-	18
O=C(N/N=C/c1ccccc1C(=O)O)c1ccc(COc2cccc3cccnc23)cc1	-	-	-	-	-	-	.	.	.	.	.
O=C(Cc1ccc([N+](=O)[O-])cc1)Nc1cccc(C(=O)N2CCCCC2)c1	-	-	-	-	-	-	.	.	.	.	.
COc1ccc([C@H]2N[C@]3(CCCN(Cc4cccn4C)C3=O)[C@H]3C(=O)N(Cc4ccccc4)C(=O)[C@@H]23)cc1	-	-	-	-	-	-	.	.	.	.	.
CC(C)(C)c1ccc(O)c(N=Cc2cc3c(cc2[N+](=O)[O-])OCO3)c1	-	-	-	-	-	-	.	.	.	.	.
C=CCN(c1ccccc1Cl)S(=O)(=O)c1cccc(C(=O)NCCc2ccc(OC)cc2)c1	-	-	-	-	90	-	.	.	-	-	-
Cc1cc(=O)oc2cc(OCc3cc4c(cc3Cl)OCO4)ccc12	-	-	-	-	-	-	.	.	.	.	.
SMILES	Rin1 Abl inh	proKLK7 act	Neddylation inh	UHRF1 MBD2 ctr	LEDGF integ inh	MBD2 DNA inh	UHRF1 ctr MBD2	MBD2 confirm	IN multimer up	TR-FRET interf	IN-LEDGF confirm
O=C(/C=C/c1cccs1)Nc1scc(-c2ccccc2)c1C(=O)O	-	-	-	22	23	14	-	-	-	-	35
O=C(CCS(=O)(=O)c1ccc(Br)cc1)N1CCN(c2ccc(F)cc2)CC1	-	-	-	73	19	26	-	-	-	-	-
CC(C)C[C@H]1COc2cc(Br)ccc2S(=O)(=O)N1Cc1cn(Cc2ccc(Br)cc2)nn1	.	-	.	-	-	-	.	.	.	.	.
O=C1/C(=C/c2ccco2)SC(=S)N1c1cccnc1	-	-	-	98	93	105	69	32	16	-	66
CC(=O)c1sc2nc(-c3ccco3)ccc2c1N	-	-	+	92	59	45	28	-	-	-	-
O=C1/C(=C/C=C/c2ccco2)SC(=S)N1c1ccc(O)cc1	5.7	-	-	87	76	41	-	-	19	-	73
C=CCN(c1ccccc1)S(=O)(=O)c1cccc(C(=O)OCC(=O)NCCOC)c1	-	-	-	-	-	-	.	.	.	.	.
COc1cccc(-n2c(SCC(=O)NCCc3ccccc3)nnc2-c2ccoc2C)c1	-	-	-	28	14	17	-	-	-	-	-

Source: PubChem (several laboratories)
